Source: ChEMBL document CHEMBL4296183, “CO-ADD screening of NIH NCI Natural Product Set III” (2020)
For part of these data: Entries with a potency or affinity are not part of this list.

How the values were obtained:
Staphylococcus aureus = assay: Antibacterial activity against Staphylococcus aureus MRSA ATCC 43300 (CO-ADD:GP_020); MIC in CAMBH media using NBS plates, by Resazurin F(560/590); format: functional; conditions: Concentration 20 uM, ASSAY_TEST Inhibition of Bacterial Growth, detection method Resazurin, Fluorescence (ex560/em590), MEDIA CAMHB, plate type 384well, CORNING #3640, time 18 hr
Acinetobacter baumannii = assay: Antibacterial activity against Acinetobacter baumannii ATCC 19606 (CO-ADD:GN_034); MIC in CAMBH media using NBS plates, by Resazurin F(560/590); format: functional; conditions: Concentration 20 uM, ASSAY_TEST Inhibition of Bacterial Growth, detection method Resazurin, Fluorescence (ex560/em590), MEDIA CAMHB, plate type 384well, CORNING #3640, time 18 hr
Escherichia coli = assay: Antibacterial activity against Escherichia coli ATCC 25922 (CO-ADD:GN_001); MIC in CAMBH media using NBS plates, by Resazurin F(560/590); format: functional; conditions: Concentration 20 uM, ASSAY_TEST Inhibition of Bacterial Growth, detection method Resazurin, Fluorescence (ex560/em590), MEDIA CAMHB, plate type 384well, CORNING #3640, time 18 hr
Klebsiella pneumoniae = conditions: Concentration 20 uM; ASSAY_TEST Inhibition of Bacterial Growth; detection method Absorption (OD600); MEDIA CAMHB; plate type 384well; NBS; CORNING #3640; time 18 hr
Candida albicans = conditions: 20 µM
Cryptococcus neoformans = conditions: Concentration 20 uM; ASSAY_TEST Inhibition of Fungal Growth; detection method Resazurin; Absorption (OD600-OD570); plate type 384well; NBS; CORNING #3640

| Compound | Inhibition (Staphylococcus aureus) [%] | Inhibition (Acinetobacter baumannii) [%] | Inhibition (Escherichia coli) [%] | Inhibition (Klebsiella pneumoniae) [%] | Inhibition (Candida albicans) [%] | Inhibition (Cryptococcus neoformans) [%] |
| --- | --- | --- | --- | --- | --- | --- |
| COc1c2c(c(CC=C(C)C)c3oc(=O)c(-c4ccc(O)cc4)c(O)c13)OC(C)(C)C=C2 [LONCHOCARPIC ACID] | 25.18 | -13.6 | 7.94 | -4.69 | -1.79 | -11.25 |
| CN1CCc2cc3c(cc2[C@H]1[C@@H]1OC(=O)c2c1ccc1c2OCO1)OCO3 [BICUCULLINE] | 11.14 | -4.97 | 3.43 | 11.38 | -1.4 | -11.52 |
| CC[C@](C)(O)C(=O)O[C@H]1C(=O)O[C@@H]2C[C@H]3C(C)=C[C@H](O)[C@@H](O)[C@]3(C)[C@H]3[C@@]4(O)OC[C@]32[C@@H]1[C@@H](C)[C@H]4O | 12.34 | -9.38 | 1.71 | 10.36 | 4.77 | -4.27 |
| CC(C)(O)C1C2OC(=O)C1C1(O)CC3OC34C(=O)OC2C14C (stereo not given) | -15.24 | -3.06 | 2.11 | 1.65 | 3.44 | -6.7 |
| CO[C@@H]1[C@H](O)CC[C@]2(CO2)[C@H]1[C@@]1(C)O[C@@H]1CC=C(C)C | 4.97 | 1.38 | 4.31 | 14.33 | 4.27 | -4.91 |
| COc1ccc2c(c1OC)CN1CCc3cc4c(cc3C1C2)OCO4 (stereo not given) [TETRAHYDROBERBERINE] | 10.57 | -8.62 | 7.87 | -2.26 | -1.05 | -13.18 |
| CC[C@H]1CN2CCc3cc(OC)c(OC)cc3[C@@H]2C[C@@H]1C[C@H]1NCCc2c1[nH]c1ccc(O)cc21 [TUBULOSINE] | 2.68 | -12.49 | 3.63 | -0.53 | 2.67 | -8.19 |
| C[C@H]1CCC/C=C/[C@@H]2C[C@H](O)C[C@H]2[C@H](O)/C=C/C(=O)O1 [BREFELDIN A] | 11.17 | -7.42 | 11.85 | -5.16 | 51.3 | -9.22 |
| C=C1C(C)C2C(Cc3ccccc3)NC(=O)C23C(OC(C)=O)/C=C/C(C)(O)CC(C)C/C=C/C3C1O (stereo not given) | -5.72 | -9.16 | -0.68 | -1.52 | 1.45 | -3.95 |
| COc1ccc2c3c([nH]c2c1)[C@H](C=C(C)C)N1C(=O)[C@@H]2CCCN2C(=O)[C@@H]1C3 [FUMITREMORGIN] | -0.07 | 0.14 | 5.9 | -0.45 | 1.52 | -5.88 |
| CC12C(=O)C=CCC1=CCC1C2CCC2(O)C(=O)OC3(C)C4CC5(C)C(COC16OC23C5C6=O)C(=O)O4 (stereo not given) | 21.05 | -16.5 | 8.61 | -1.2 | -2.84 | -7.36 |
| CC1OC(=O)C2CC3CCCCC3C(/C=C/C3CCCC(C)N3C)C12 (stereo not given) | 14.11 | -6.83 | 5.85 | 4.75 | 0.31 | -10.1 |
| O=P1(N(CCCl)CCCl)NCCCO1 (stereo not given) [CYCLOPHOSPHAMIDE ANHYDROUS] | 22.17 | -9.14 | 1.21 | 1.43 | -2.64 | -8.46 |
| CC[C@@]1(O)C(=O)OCc2c1cc1n(c2=O)Cc2cc3ccccc3nc2-1 [CAMPTOTHECIN] | 9.46 | -0.94 | 5.98 | 5.61 | 4.14 | -6.71 |
| C=C1C(=O)OC2C1CCC(C)C1(O)C=CC(=O)C21C (stereo not given) | -5.72 | -10.47 | 2.36 | 3.79 | -0.93 | -3.28 |
